# Compound activity (PubChem)
# Compounds with a hit are over-represented: about 9.8% of the library has one in this group of screens.
# HTT aggregate: reduces HttQ103-GFP aggregates in PC12 cells; actives 1.1% (n = 220,000); PC12 HttQ103-GFP aggregates, Acumen cytometry, 40 h; Potency, µM (top dose mostly 46.1 µM), for the others: at the highest dose activity change, negative = inhibition, most hits filed as inhibitors; note: potency is the fitted concentration of half-maximal effect; % is set by controls: 0 for no effect and ±100 for the full control effect; nearly all actives have a fitted effect of over 60% in size
#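 Multiplexed with ATP-based cell death, this channel scores GFP aggregates in PC12 cells expressing inducible HTTex1-Q103-GFP. Induction used 100 nM tebufenozide; compounds were tested in concentration series.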
# ALDH1A1 inh: blocks purified human ALDH1A1 activity. P00352. Purified ALDH1A1, NADH fluorescence, propionaldehyde substrate. Potency, µM (doses to about 75.3 µM), for the others: at the highest dose activity, negative = inhibition, hits mostly inhibitors. actives 7.3% (n = 220,000); active = well fitted inhibition curve with a large enough effect, not every such curve was filed as active; inconclusive = small, poorly fitted or top-dose-only effect, or another doubt; inactive = no such curve, though single readings can be large or run the other way;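 note: potency is the fitted concentration of half-maximal effect; plate controls were no enzyme wells and a reference inhibitor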
# HTT cytoprotect: protects HTT-Q103 PC12 cells, measured by ATP; PC12 HTT-Q103 induced, cytoprotection, ATP luminescence, 40 h; Potency, µM (titrated, usually from 56.4 µM), for inactives: cytoprotection (ATP increase), most hits filed as activators; actives 0.14% (n = 230,000); AID 1471; note: potency is the fitted concentration of half-maximal effect; % of control where 0% means no effect; nearly all actives have a fitted effect of over 45% in size
#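 PC12 cells with ecdysone-inducible HTT exon 1 Q103-GFP, induced with 100 nM tebufenozide and co-treated with library compounds in a dose series (1536-well, 1500 cells/well). Cytoprotection read as ATP content by ATPlite luminescence.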
# CBFb-RUNX1 inh: blocks binding between human CBF-beta and RUNX1 | AlphaScreen CBFb-His/RUNX1-biotin binding, biochemical | Potency, µM (series often up to 59.8 µM), without a hit: at the top dose activity, negative = inhibition, most hits filed as inhibitors | 230,000 tested, under 10 active; note: % of control where 0% means no effect
#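 Read-out: AlphaScreen. Format: His-CBF-beta with biotinylated RUNX1 (30 nM each) preincubated 20 min, compound 15 min, Ni-chelate plus streptavidin beads 90 min; room temperature throughout.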
# HPGD inh: inhibitors of human 15-hydroxyprostaglandin dehydrogenase (HPGD). P15428. purified HPGD, NADH fluorescence kinetic, PGE2 substrate. Potency, µM, for the others: at the highest dose activity change, negative = inhibition, actives largely listed as inhibitors. actives 4.3% (n = 150,000); active = well fitted inhibition curve with a large enough effect, not every such curve was filed as active; inconclusive = small, poorly fitted or top-dose-only effect, or another doubt; inactive = no such curve, though single readings can be large or run the other way; note: potency is the fitted concentration of half-maximal effect; % is set by controls: 0 for no effect and ±100 for the full control effect
# Target sequence (P15428 whole entry, looked up): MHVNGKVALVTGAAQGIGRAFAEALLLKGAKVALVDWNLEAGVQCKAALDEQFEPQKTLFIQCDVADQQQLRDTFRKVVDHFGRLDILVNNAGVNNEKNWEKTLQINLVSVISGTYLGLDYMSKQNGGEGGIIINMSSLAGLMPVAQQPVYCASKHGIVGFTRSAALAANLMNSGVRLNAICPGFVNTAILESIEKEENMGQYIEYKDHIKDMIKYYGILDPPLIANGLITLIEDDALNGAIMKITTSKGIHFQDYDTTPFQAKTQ
#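 20 nM HPGD preincubated 15 min at room temperature with compound in 50 mM Tris-HCl pH 8, 0.01% Tween 20. Started with 1 mM NAD+ and 30 uM prostaglandin E2; NADH fluorescence (360/450 nm) read 5 times over 30-s intervals, last minus first.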
# KDM4E inh: JMJD2E (human) inhibition; actives 1.6% (n = 230,000); Potency, µM (top dose mostly 57.1 µM), without a hit: top-dose activity change, negative = inhibition, actives largely listed as inhibitors; JMJD2E catalytic domain, FDH-coupled NADH fluorescence (FDH is formaldehyde dehydrogenase); B2RXH2; active = well fitted inhibition curve with a large enough effect, not every such curve was filed as active; inconclusive = small, poorly fitted or top-dose-only effect, or another doubt; inactive = no such curve, though single readings can be large or run the other way;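 note: potency is the fitted concentration of half-maximal effect; 0% = wells with enzyme and -100% = buffer wells without enzyme; nearly all actives have a fitted effect of over 50% in size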
# Target sequence (B2RXH2 1-337 limits assumed): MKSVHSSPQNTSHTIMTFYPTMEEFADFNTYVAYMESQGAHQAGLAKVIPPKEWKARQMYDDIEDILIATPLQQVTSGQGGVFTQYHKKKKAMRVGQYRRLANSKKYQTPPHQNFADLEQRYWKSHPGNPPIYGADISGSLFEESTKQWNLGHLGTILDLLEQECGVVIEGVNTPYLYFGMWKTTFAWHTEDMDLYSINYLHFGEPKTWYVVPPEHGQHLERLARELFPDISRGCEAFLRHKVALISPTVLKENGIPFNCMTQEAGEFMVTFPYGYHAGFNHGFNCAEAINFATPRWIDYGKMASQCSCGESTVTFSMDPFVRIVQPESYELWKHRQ
# * hit, by the source's call; ? = inconclusive; . = no result given; ! = a repeat was not active; [ ] = remark or other dose. Unless noted, calls come from the whole dose curve; as a rule, active = well fitted curve in the direction sought with a large enough effect; inconclusive = small, poorly fitted or top-dose-only effect, or another doubt; inactive = no such curve, though single readings can be large; an effect the other way counts as inactive or inconclusive.
SMILES,HTT aggregate,ALDH1A1 inh,HTT cytoprotect,CBFb-RUNX1 inh,HPGD inh,KDM4E inh
c1cc[n+]2c(c1)-c1cccc[n+]1CC2,.,.,.,5.0%,.,.
CCn1c(O)c(/C=N/NC(=O)c2ccccc2)c(=O)[nH]c1=S,-6.2%[9.22 µM],.,2.0%[10 µM],-5.8%,.,31.6µM*
Oc1ccc(Cl)cc1Cc1ccccc1,-21.2%,-4.7%,15.2%,3.3%[21.7 µM],10µM*,.
ClCBr,.,-0.9%,-35.5%,4.2%[21.7 µM],-8.1%,.
Cc1ccc(-n2c(O)c(/C=N/NC(=O)c3ccncc3)c(=O)[nH]c2=O)cc1C,5.9%,?,23.8%[10 µM],?,-16.9%,22.4µM*
O=C1CCCC2C3CC(CN12)C1CCCCN1C3 (configuration not stated),.,6.2%,.,.,-6.1%,1.6%
CC(=O)[C@H]1[C@H](C#N)CC2C3CC=C4C[C@@H](O)CCC4(C)C3CCC21C (some centres not stated),.,-2.1%,.,8.9%,-3.1%,.
CN1C[C@@H](C(=O)N[C@@]2(C)O[C@]3(O)C4CCCN4C(=O)[C@@H](Cc4ccccc4)N3C2=O)C=C2c3cccc4[nH]cc(c34)C[C@@H]21 (some centres not stated),.,?,-0.5%[1.9 µM],?,-30.0%,?
O=C1/C(=C/c2ccc3c(c2)OCO3)N2CCC1CC2,-18.7%,?,-3.6%[10 µM],6.4%,?,-1.5%
CCCn1c(C(=O)c2ccc(OC)cc2)nc2ccccc21,-5.8%[9.22 µM],-11.1%,10.9%[10 µM],21.8%,.,-11.2%
COCCCOc1ccnc(CS(=O)c2nc3ccccc3[nH]2)c1C (configuration not stated),8.3%,5.97µM*,-172.9%,-22.9%,?,.
O=NN(c1ccccc1)c1ccccc1,.,?,-16.9%,-5.5%[21.7 µM],-5.8%,.
COC(=O)[C@@H]1C[C@H](OC(C)=O)C(=O)[C@H]2[C@@]1(C)CC[C@H]1C(=O)O[C@H](c3ccoc3)C[C@]21C,.,3.3%,-5.0%,?,-5.6%,.
Cc1ccc(S(=O)(=O)Nc2cc(C(=O)N3CCC4(CC3)OCCO4)ccc2N2CCCCC2)cc1,-7.8%,3.98µM*,-36.4%,3.7%,-25.3%,-4.0%
COc1cc(/C=C(/C)[N+](=O)[O-])ccc1OCc1ccccc1Cl,1.2%,2.82µM*,-14.1%[10 µM],-10.0%,10µM*,2.2%
C#Cc1cccc2c1c(C(=O)c1ccc(Cn3c(C)nc4cnccc43)c(F)c1)cn2C(=O)N(C)C,.,.,.,2.3%,.,.
O=C(N/N=C/c1c(O)n(Cc2ccccc2)c(=O)[nH]c1=O)c1ccccc1O,18.7%,?,33.4%[10 µM],-4.5%,?,-3.1%
CC(C)c1ccc(N2C(=O)NC(=O)/C(=C\c3cnc(-c4ccccc4)nc3)C2=O)cc1,-1.2%,7.08µM*,5.1%,-5.7%,25.1µM*,20µM*
c1ccc2c(CNC3CCCCC3)c[nH]c2c1,11.2µM*,-1.8%,-121.9%,-1.8%,-9.6%,5.8%
CC[C@@]1(c2ccc(N)cc2)CCC(=O)NC1=O,-7.5%,1.8%[20.9 µM],?,-0.9%[21.7 µM],-11.0%,9.2%[25.5 µM]
O=C(N/N=C/c1c(O)n(CCc2ccccc2)c(=O)[nH]c1=O)c1ccccc1O,11.8%[9.22 µM],.,20.6%[10 µM],-23.0%,.,28.2µM*
CC1=C[C@H]2[C@]3(O)C(C=C(CO)C[C@]2(O)C1=O)[C@@H]1C(C)(C)[C@]1(O)[C@H](O)[C@H]3C (some centres not stated),.,.,.,21.1%,.,.
COC(=O)CSc1nc2sc3c(c2c(=O)n1C1CCCCC1)CCN(C)C3,11.8%[9.22 µM],?,10.3%,0.4%,?,0.3%
CN[C@@H]1C[C@H](c2ccc(Cl)c(Cl)c2)c2ccccc21,.,0.1%,-86.9%,12.6%[21.7 µM],-8.7%,7.9%
COc1cc(/C=C2/C(=O)NC(=O)N(c3ccccc3)C2=O)ccc1O,-2.8%,?,.,5.2%,?,-9.4%
SMILES,HTT aggregate,ALDH1A1 inh,HTT cytoprotect,CBFb-RUNX1 inh,HPGD inh,KDM4E inh
C[C@@H]1O[C@H](C[N+](C)(C)C)C[C@H]1O,.,-3.2%,20.4%[1.9 µM],3.7%,-5.6%,1.9%
O=C(OC1CCN(CCCl)CC1)C(c1ccccc1)c1ccccc1,.,8.91µM*,-2.6%[1.9 µM],29.4%,-10.9%,0.1%
COC(=O)[C@]1(C)CC[C@@]2(C)CC[C@@]3(C)C4=CCc5c(cc(O)c(O)c5C)[C@]4(C)CC[C@@]3(C)C2C1 (some centres not stated),.,4.7%,.,.,28.2µM*,-4.9%
O=C(c1ccc(CNS(=O)(=O)c2ccccc2)cc1)N1CCC2(CC1)OCCO2,?,8.91µM*,-38.1%,0.2%,?,-7.2%
CCOC(=O)C(C)Oc1cc(C)cc2oc(=O)c3c(c12)CCCC3 (configuration not stated),11.0%,?,-10.7%,-11.3%,?,12.6µM*
Cc1c(OCC(F)(F)F)ccnc1CS(=O)c1nc2ccccc2[nH]1 (configuration not stated),2.8%,0.9%,-52.2%,-19.1%,?,14.1µM*!
C/C=C1\C[C@H](C)[C@](O)(CO)C(=O)OCC2=CCN3CC[C@@H](OC1=O)[C@@H]23,.,.,-1.7%,.,.,.
Cc1cccc(N2C(=O)NC(=O)/C(=C\c3cnc(-c4ccccc4)nc3)C2=O)c1,2.1%,11.2µM*,25.2%[10 µM],-5.6%,25.1µM*,-6.0%
COc1cc(C(=O)N/N=C/c2ccc(OC(=O)N3CCOCC3)cc2)cc(OC)c1OC,-4.2%,-12.4%,?,5.5%,-12.8%,28.2µM*
CCCCC/C=C\C/C=C\C/C=C\C/C=C\CCCC(=O)O,.,7.94µM*!,?,25.6%,15.8µM*!,28.2µM*!
O=P(O)(O)CCP(=O)(O)O,.,1.0%[13.5 µM],-1.2%[10 µM],.,-6.2%,.
COc1ccc(C(=O)c2c(C)n(CCN3CCOCC3)c3cc(I)ccc23)cc1,.,5.01µM*,?,-4.0%[21.7 µM],-9.3%,-15.6%
Cc1cc(NC(=O)CCl)nn1C,11.6%[9.22 µM],?,26.5%[10 µM],5.8%,.,0.7%
COc1ccc(/C=C2\C(=O)NC(=O)N(Cc3ccccc3)C2=O)c(OC)c1OC,?,10µM*,-25.7%,-7.2%,.,-9.3%
COc1cc(-c2ccc(N)c(OC)c2)ccc1N,.,?,-79.9%,-6.8%[21.7 µM],-18.1%,.
O=C(c1ccc(CS(=O)(=O)c2ccccc2)o1)N1CCC2(CC1)OCCO2,-22.2%,22.4µM*,-2.4%[0.074 µM],?,-6.2%,-0.9%
CC[n+]1c(/C=C/N(C)c2ccccc2)sc2ccc(Cl)cc21,12.6µM*,15.8µM*,-84.0%,-2.7%,-23.3%,-4.2%
CC(=O)Nc1cc(C(=O)N2CCC3(CC2)OCCO3)ccc1Sc1ccc(F)cc1,-9.7%,2.99µM*,-24.2%,16.1%,.,-9.7%
COc1ccc(-n2c(-c3ccc(C)cc3)nc3ccccc3c2=O)cc1,-1.3%[9.22 µM],7.94µM*,-6.6%[10 µM],-3.3%,.,-5.1%
Cc1cc(C(=O)O)sc1C(N)C(=O)O (configuration not stated),.,-1.0%,10.2%,17.3%,-10.8%,?
